The record followed here is PubChem BioAssay (EPA / NIEHS).

Assay [1] has as its target Cellular tumor antigen p53 (Homo sapiens) (UniProt P04637). Description: TOX21_p53_BLA_p2_ratio: Tox21 HCT-116 p53 Agonism Beta-lactamase Assay, Ratio, Phase 2 (AID 2283592). Summed up: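 DMSO-normalized, positive-direction endpoint derived from the 460 nm/530 nm FRET ratio in HCT116 p53 beta-lactamase reporter cells exposed 16 h at 37C and loaded with CCF4-AM for 2 h.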

Assay [2] shares this target. Description: TOX21_p53_BLA_p3_ratio: Tox21 HCT-116 p53 Agonism Beta-lactamase Assay, Ratio, Phase 3 (AID 2283596). Summed up: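 Cells were seeded at 4000/well, rested 5 h at 37C, then dosed with DMSO compound solutions (217-fold dilution) for 16 h. CCF4-AM substrate was loaded for 2 h at room temperature, and the 460/530 nm emission ratio was fitted for gain of signal versus DMSO.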

Assay [3] shares this target. The experiment in a line: TOX21_p53_BLA_p5_ratio: Tox21 HCT-116 p53 Agonism Beta-lactamase Assay, Ratio, Phase 5 (AID 2283599). The method in brief:
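HCT-116 cells carrying a p53-inducible beta-lactamase reporter were seeded at 4000 cells/well and dosed after 5 h with compound in DMSO (217-fold dilution). After 16 h at 37C, CCF4-AM substrate was added for 2 h, and the 460/530 nm emission ratio was scored as gain-of-signal versus DMSO.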

Assay [4] can be described thus: TOX21_p53_BLA_p5_viability: Viability Assessment in the Tox21 HCT-116 p53 Agonism Beta-lactamase Assay, Phase 5 (AID 2283600). Summed up: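 Here cell health was gauged by ATP levels in wells holding 4000 cells, each treated 16 h with DMSO-delivered compounds at 217-fold dilution; reduced luminescence marked toxicity.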
In assay [5] the target is Cellular tumor antigen p53 (Homo sapiens) (UniProt P04637). Description: TOX21_p53_BLA_p4_ratio: Tox21 HCT-116 p53 Agonism Beta-lactamase Assay, Ratio, Phase 4 (AID 2283601). The method in brief: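 HCT116 cells carrying an inducible beta-lactamase reporter were plated at 4000 cells/well, rested 5 h, then exposed to compounds in DMSO (217-fold dilution) for 16 h at 37C. CCF4-AM substrate was loaded 2 h at room temperature; 460/530 nm emission ratio scored gain-of-signal versus DMSO.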
Chain of Cellular tumor antigen p53 (Homo sapiens) (P04637 whole entry, looked up): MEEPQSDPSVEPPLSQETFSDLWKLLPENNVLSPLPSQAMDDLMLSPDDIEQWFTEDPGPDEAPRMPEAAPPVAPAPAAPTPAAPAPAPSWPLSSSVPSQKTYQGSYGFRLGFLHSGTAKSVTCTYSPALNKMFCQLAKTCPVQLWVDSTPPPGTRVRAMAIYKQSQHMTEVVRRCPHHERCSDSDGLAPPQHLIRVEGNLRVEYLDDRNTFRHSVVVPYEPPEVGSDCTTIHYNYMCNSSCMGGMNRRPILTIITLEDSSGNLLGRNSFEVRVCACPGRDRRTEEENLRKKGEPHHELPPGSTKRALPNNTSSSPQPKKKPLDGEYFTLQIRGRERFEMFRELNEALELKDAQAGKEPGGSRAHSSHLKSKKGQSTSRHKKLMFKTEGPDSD

“And” between values parts separate entries of the source, which are not always exact repeats. Identical values can stand only once. Records with an inconclusive call do not appear. The source made the active and inactive calls. The calls were made as follows: active = hit-call score of the fitted dose curve at least 0.9, where 1 is the maximum; inconclusive = response in the unintended direction; inactive = score below 0.9.

In the case of `O=C(Cl)C(Cl)Cl`, the outcome in assay [1], in assay [2], in assay [3], in assay [4] and in assay [5] was inactive.

Consider `C=CCC1([C@H](C)CCC)C(=O)NC(=O)NC1=O`, for which the result in assay [1], in assay [2], in assay [3], in assay [4] and in assay [5] was inactive.

Consider `Cc1c(N)nc([C@H](CC(N)=O)NC[C@H](N)C(N)=O)nc1C(=O)N[C@H](C(=O)N[C@H](C)[C@@H](O)[C@H](C)C(=O)N[C@H](C(=O)NCCc1nc(-c2nc(C(=O)NCCC[S+](C)C)cs2)cs1)[C@@H](C)O)[C@@H](O[C@@H]1O[C@@H](CO)[C@@H](O)[C@H](O)[C@@H]1O[C@H]1O[C@H](CO)[C@@H](O)[C@H](OC(N)=O)[C@@H]1O)c1cnc[nH]1`, for which the AC50 was 195 nM (active) and 1.16 µM (active) in assay [1]; 98.3 nM (active) and 922 nM (active) in assay [2]; 86.5 nM (active) and 808 nM (active) in assay [3]; 219 nM (active) and 730 nM (active) in assay [5].

Consider `NCC1(CC(=O)O)CCCCC1`, for which the outcome in assay [1], in assay [2], in assay [3] and in assay [5] was inactive.

In the case of `S=C=Nc1ccccc1`, the outcome in assay [1], in assay [2] and in assay [4] was inactive.

As to `c1csc(C2(N3CCCCC3)CCCCC2)c1`, the result in assay [1], in assay [2], in assay [3] and in assay [5] was inactive.

Regarding `OC(c1ccccc1)(c1ccccc1)C1CCNCC1`, the outcome in assay [1], in assay [2], in assay [3] and in assay [5] was inactive.
